# The list is not random: actives were taken first. Their share in the collection is about 1.5%.
# GALK inhibitor = galactokinase (human) inhibition; Potency, µM (top dose mostly 57.5 µM), for inactives: at the top dose activity change, negative = inhibition, hits mostly inhibitors; P51570; Purified GALK, Kinase-Glo residual ATP luminescence; hit rate 0.007% among 270,000; also: potency is read from the fitted curve at half-maximal effect
#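 Kinase-Glo Plus luminescence measured ATP left after a 1 h room-temperature reaction. The reaction used 5 nM GALK, 100 uM galactose and 35 uM ATP at pH 8.0 (20 mM HEPES, 5 mM MgCl2, 60 mM NaCl, 1 mM DTT, 0.01% BSA).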
# rTrxR1 inhibitor = rat TrxR1 inhibition. O89049. recombinant rTrxR1, NADPH fluorescence consumption, selenite substrate. Potency, µM (highest dose often 114 µM), without a hit: top-dose activity change, negative = inhibition, actives largely listed as inhibitors. hit rate 1% among 390,000; also: potency is read from the fitted curve at half-maximal effect; nearly all actives have a fitted effect of over 65% in size
# Target sequence (O89049 whole entry, looked up): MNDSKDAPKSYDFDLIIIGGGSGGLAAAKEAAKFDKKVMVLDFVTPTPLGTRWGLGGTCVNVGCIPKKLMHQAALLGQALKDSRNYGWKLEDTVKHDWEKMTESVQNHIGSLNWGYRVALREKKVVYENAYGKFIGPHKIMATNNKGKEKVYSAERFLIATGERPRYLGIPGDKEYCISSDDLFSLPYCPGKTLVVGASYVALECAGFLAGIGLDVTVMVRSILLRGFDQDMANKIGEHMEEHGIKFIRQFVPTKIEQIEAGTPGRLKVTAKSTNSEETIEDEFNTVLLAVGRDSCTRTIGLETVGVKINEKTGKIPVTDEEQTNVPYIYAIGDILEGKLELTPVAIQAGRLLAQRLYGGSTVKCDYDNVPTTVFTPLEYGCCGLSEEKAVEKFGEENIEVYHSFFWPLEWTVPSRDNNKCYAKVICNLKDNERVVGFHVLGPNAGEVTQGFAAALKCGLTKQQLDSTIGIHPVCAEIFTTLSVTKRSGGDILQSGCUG
#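 Rat TrxR1 (90 nM in the dispensed reagent) was pre-reduced with 400 uM NADPH for 5 min at room temperature, then incubated with compound for 15 min. After 400 uM selenite was added, NADPH fluorescence (Ex 340/Em 450 nm) was followed for 8 min.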
# Coupling enz = counter-screen for Giardia aldolase inhibitors: coupling enzyme system. coupling enzyme system counterscreen, AmpLite Red fluorescence. activity change, negative = inhibition, % at 58.2 µM, hits read low. hit rate 0.67% among 290,000. AID 2472; in the data active = activity change below about -30%
#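 Counterscreen lacking aldolase: glyceraldehyde-3-phosphate coupling-enzyme reagent preincubated 10 min at RT with compound (at 57.5 uM final), then substrate/coupling system with AmpLite Red added; fluorescence read at 525/598 nm after 20 min RT.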
# PI4K2A block = blocks human PI4K2A kinase activity; purified PI4K2A, ADP-Glo luminescence, 1 h; active compounds read low; hit rate 0.13% among 420,000; activity change, negative = inhibition, % at 76.9 µM; Q9BTU6; in the data active = activity change below about -50%; inconclusive = mostly about -30% to -49%;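 also: -100% = wells without enzyme as full effect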
#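 ADP-Glo luminescence measured ADP generated by PI4K2A enzyme (4 ug/mL before mixing) with 1.2 mM PI substrate (pre-mix) and 300 microM ATP (pre-mix). Tris pH7.5 buffer with MgCl2, Triton X-100; 1 h reaction at ambient temperature.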
# Giardia kill = kills Giardia lamblia; activity change, % at 7.66 µM, hits read low; Giardia lamblia trophozoite viability; AID 540267; hit rate 0.15% among 340,000; in the data active = activity change below about -80%; inconclusive = between about -30% and that limit;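 also: parasites exposed to compound for two days anaerobically before the ATP read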
#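 Each well holds 100 Giardia trophozoites and compound. After two days (48 hrs) at 37 deg C in anaerobic conditions, ATP is quantified by luminescence.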
# TrxR1 substrate = rat thioredoxin reductase 1 substrate activity; O89049; purified TrxR1 substrate turnover, NADPH consumption readout; Potency, µM (highest dose often 114 µM), for inactives: at the highest dose activity change, negative = substrate turnover; hit rate 0.01% among 390,000; also: potency is read from the fitted curve at half-maximal effect; nearly all actives have a fitted effect of over 50% in size
#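 Rat TrxR1, dispensed at 90 nM, was prereduced with 400 uM NADPH (final) for 5 min at ~22 deg C, then incubated with compound 15 min before 400 uM selenite. A first-read NADPH fluorescence drop versus no-compound background flagged substrates.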
# Numbers without * were called inactive; i = inactive; ? = inconclusive; · = no result given; [ ] = dose if it differs, or a comment. Unless noted, calls follow the shape of the dose curve; as a rule, active = well fitted curve in the direction sought with a large enough effect; inconclusive = small, poorly fitted or top-dose-only effect, or another doubt; inactive = no such curve, though single readings can be large; an effect the other way counts as inactive or inconclusive. Unless noted, % is scaled to controls: 0 for no effect and ±100 for the full control effect.
SMILES,GALK inhibitor,rTrxR1 inhibitor,Coupling enz,PI4K2A block,Giardia kill,TrxR1 substrate
O=C1CSC(=S)N1N=Cc1ccccc1O,·,0%[11.4 µM],·,-8,4,10%[11.4 µM]
CC(=O)Nc1ccc(NS(=O)(=O)c2ccc(C)cc2)cc1[N+](=O)[O-],-2%,15%,2,9,14,6%[57.1 µM]
CN(C)c1ccc(N=Cc2ccncc2)cc1,·,?,·,·,·,4%[0.0914 µM]
CCCCCCCCCCCCCCCCCCc1ccc(C(=O)/C=C\C(=O)O)cc1,·,·,0,·,·,·
O=C(N=Nc1c(O)[nH]c2ccccc12)c1cccs1,-1%,20%,-1,-6,?,-1%
CCS(=O)(=O)Nc1cccc(-c2cn3c(n2)SCC3)c1,1%,1%,0,-1,?,0%
Cc1cc(Oc2ccc(Cl)cc2Cl)nc(C#N)n1,·,-1%,·,·,·,3%
Cc1ccc(NC(=S)N/C(=N/S(=O)(=O)c2ccccc2)c2ccccc2)cc1,-2%,6.3µM*,0,-3,7,-9%
Cc1nn(-c2ccccc2)c(C)c1C(=O)OCC(N)=O,9%,22%,3,-1,10,4%
COCCn1c(SCC(=O)Nc2nnc(C)s2)nnc1-c1cc2ccccc2cc1O,-2%,-3%,-44*,-5,-1,-3%
Cc1onc(-c2ccccc2)c1C(=O)N/N=C/c1ccccc1OC(C)C,-8%,20%,·,3,-24,7%
Cc1ccc(S(=O)(=O)c2nc(C)oc2N2CCOCC2)cc1,2%,?,-1,6,11,14%
CC(=O)NCc1ccc(C(=O)CSc2nnc(-c3ccncc3)n2Cc2ccccc2)o1,-1%,16µM*,-1,-10,-12,-1%
Cc1ccc(NCc2ccccc2OCc2ccccc2F)cc1,-1%,-7%,-6,-17,-7,-9%
CCCCCCC(=O)N(O)C1CC(=O)N(c2ccc(F)cc2)C1=O (centres undefined),5%,3.5µM*,6,1,-18,12%[57.1 µM]
CCS(=O)(=O)n1nc(-c2ccco2)nc1SC,1%,15%,-76*,-11,6,-1%
N#C/C(=C\c1ccccn1)c1nc2ccccc2s1,3%,56µM*,-1,2,11,-5%
O=C1c2ccccc2C(=O)c2c1ncn2-c1ccccc1,2%,-12%,-36*,3,-6,-11%
NC(=O)c1ccc(N=C2C(=O)Nc3ccc([N+](=O)[O-])cc32)cc1,3%,?,-30*,?,-6,?
Cc1nc(C2COc3ccccc3O2)sc1C(=O)O (centres undefined),2%,3%[2.29 µM],5,-63*,-8,5%[57.1 µM]
Cc1ccc(CNC(=O)CC(C)S(=O)(=O)c2ccc3c(c2)NC(=O)CS3)o1 (centres undefined),0%,16µM*,-1,-5,-21,3%
C=CC(C1=CC(=O)C(OC)=C(OC)C1=O)c1ccccc1 (centres undefined),·,·,-80*,·,·,·
CC(C)C[C@@H](CN=[N+]=[N-])N1CCN(CCc2ccccc2)CCC1=O,·,1%,·,·,·,2%
N#Cc1ccc(NC(=O)c2nc(-c3ccccc3)n(-c3ccccc3)n2)cc1,2%,25%,-38*,-19,-5,18%
Cc1ccc(S(=O)(=O)c2nc(-c3ccco3)oc2SCC(N)=O)cc1,-4%,79µM*,0,2,0,?
SMILES,GALK inhibitor,rTrxR1 inhibitor,Coupling enz,PI4K2A block,Giardia kill,TrxR1 substrate
Cc1nc(N2CCN(C)CC2)c2nnn(Cc3ccccc3)c2n1,·,12%,·,·,7,6%
CC(C)(C)c1ccc(C(=O)C[n+]2ccc(Cl)c3ccc(Cl)cc32)cc1,·,6%,·,·,·,8%
COC(=O)Cc1c(C)c2ccc3c(c2oc1=O)CN(Cc1ccccc1OC)CO3,·,40µM*,·,0,·,i
COc1ccc(C(=O)NCCc2sc(-c3cccc(F)c3)nc2C)cc1,·,8%[57.1 µM],·,-5,·,4%[57.1 µM]
CCOc1ccc(-c2nc(S(=O)(=O)c3ccccc3)c(N3CCC(C(N)=O)CC3)o2)cc1,-2%,45µM*,·,5,19,-6%
CCOC(=O)c1cc(S(=O)(=O)NCc2ccc(Cl)cc2)[nH]n1,·,17%[57.1 µM],·,-2,·,3%[57.1 µM]
CCC(C)Sc1oc(-c2ccco2)nc1S(=O)(=O)c1ccc(Cl)cc1 (centres undefined),·,11%,·,-3,·,15%[2.29 µM]
Cc1ccc(-n2c(N)c(C(=O)N3CCOCC3)sc2=S)cc1,1%,-7%,0,4,-2,-4%
CCC(C)N(CC(=O)Nc1cccc(C)c1C)C(=O)CCl (centres undefined),7%,28µM*,-1,4,5,0%[57.1 µM]
COc1ccc(C2=CC3=C(Br)C(=O)C(C)(OC(=O)c4ccc(Cl)nc4)C(=O)C3=CO2)cc1 (centres undefined),-1%,13µM*,-2,-15,6,8%
O=C(Cc1ccc2c(c1)OCO2)NN=Cc1ccc([N+](=O)[O-])o1,·,-65%,·,0,-102*,-12%
COc1cc(/C=N/n2c(-c3cc(-c4ccccc4)n[nH]3)n[nH]c2=S)ccc1OCc1ccccc1,·,·,·,-7,·,·
O=C(c1cc(-c2ccco2)nc2ccccc12)N1CCN(Cc2ccccc2)CC1,·,40µM*,·,-7,-23,109%
CCc1cc2cc3c(cc2nc1SCC(=O)N1CCN(C(=O)c2ccco2)CC1)OCO3,5%,2%[57.1 µM],-1,2,8,6%[57.1 µM]
COc1ccc(CNC(=O)C2CCC(=O)N(CC3CCCCC3)C2)cc1 (centres undefined),0%,3%,·,7,21,4%
COc1ccc(C2CCC3(CCC(=O)N3CCOC(=O)NCc3ccc(Cl)cc3)CC2)cc1 (centres undefined),·,·,·,0,·,·
CC(Cl)C(=O)N1CCC(C(=O)NC2CCCc3ccccc32)CC1 (centres undefined),·,·,·,2,·,·
O=C1C=CC(=O)N1c1ccccc1N1C(=O)C=CC1=O,·,0.32µM*,·,?,7,4%
Brc1cccc[n+]1CCCC[n+]1ccccc1Br,·,?,·,·,·,-13%

# Assay outcomes deposited in PubChem by National Center for Advancing Translational Sciences (NCATS).
